Screens: PubChem BioAssay, National Center for Advancing Translational Sciences (NCATS)
Most compounds without a hit are left out; they make up all but 2.9% or so of the library.
TRPML1 blocker: blocks the human TRPML1 channel; Q9GZU1; TRPML1-inducible cells, Ca2+ dye fluorescence, FDSS; hits give low values; inhibition of EC80 agonist-evoked calcium signal; activity change, negative = inhibition, % (test concentration not listed); hit rate 0.02% among 390,000; AID 624415; in the data active means activity change below about -50%;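 further: stimulus is agonist 54-4 at its EC80 concentration; on the % scale 0 is the no-effect control and ±100 the full control effect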
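TRPML1-DL cells, Tet-induced overnight (~16 h, 37 °C) at 1,500 cells/well, were loaded with Ca8 no-wash dye plus quencher for 45-90 min at room temperature. Compounds were pinned during FDSS kinetic reading; agonist 54-4 at EC80 (4 uM final) then added.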
TRPML1 ag: human mucolipin-1 channel agonism | TRPML1-expressing cells, Ca2+ dye fluorescence, FDSS | activation, % (test concentration not listed) | hit rate 0.12% among 410,000 | AID 624414; in the data active means activation above about 50%; further: 0% is about no effect
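Tetracycline-induced TRPML1-DL cells are seeded and incubated overnight before loading with a no-wash Ca2+ dye and quencher. Agonist activity is taken from the 110 s fluorescence read following compound pin-transfer on an FDSS, before EC80 54-4 challenge.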
DRD3 antagonist: blocks the human D3 dopamine receptor | P35462 | D3R cells, DiscoveRx beta-arrestin luminescence, antagonist mode; hits give low values | max response, negative = inhibition, % | hit rate 2.5% among 360,000 | AID 652054; in the data active means max response below about -50%; further: on the % scale 0 is the no-effect control and ±100 the full control effect
Target sequence (P35462 whole entry, looked up): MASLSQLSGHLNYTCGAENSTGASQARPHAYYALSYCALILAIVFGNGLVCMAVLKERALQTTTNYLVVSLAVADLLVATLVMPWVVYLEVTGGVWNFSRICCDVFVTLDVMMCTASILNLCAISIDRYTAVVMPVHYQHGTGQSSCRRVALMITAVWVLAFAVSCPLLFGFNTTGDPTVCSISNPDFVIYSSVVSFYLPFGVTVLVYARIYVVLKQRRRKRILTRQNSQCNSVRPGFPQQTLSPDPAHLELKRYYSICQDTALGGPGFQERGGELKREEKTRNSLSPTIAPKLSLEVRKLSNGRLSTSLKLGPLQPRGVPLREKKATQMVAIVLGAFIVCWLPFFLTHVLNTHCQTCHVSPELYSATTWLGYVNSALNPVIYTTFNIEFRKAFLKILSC
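Cells plated overnight at 1500 cells/well, then exposed to library compounds with dopamine controls for 90 minutes at 37 degrees C. DiscoveRx reagent added for 30–60 minutes at room temperature; luminescence read, quantitative HTS format.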
DRD3 agonist: D3 dopamine receptor (human) agonism. hit rate 0.58% among 410,000. max activation, %. D3R DiscoveRx beta-arrestin cells, luminescence, 90 min. P35462; in the data active means max activation above about 30%; further: 0% is about no effect
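Cells at 1500/well, incubated overnight, then treated with pinned compounds (dopamine as control) for 90 min at 37 degrees C. DiscoveRx reagent added for 30 - 60 minutes at room temperature; luminescence read.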
* = called active by the depositor; ? = inconclusive; . = no result given.

SMILES | TRPML1 blocker | TRPML1 ag | DRD3 antagonist | DRD3 agonist
O=C(c1ccc(S(=O)(=O)N2CCOCC2)cc1)N1CCN(c2cccc(Cl)c2)CC1 | -0.8 | -0.7 | -68.9* | 10.1
COC(=O)c1ccc(NC(=O)c2cccc(C)c2)cc1 | 9.5 | -0.1 | -51.7* | -2.3
CC1CCN(CCCNC(=O)c2coc3nc4ccccc4nc23)CC1 | 3.3 | -0.4 | -77.8* | -0.9
CCn1cc(S(=O)(=O)c2ccc(OC)cc2)c(=O)c2cc(F)c(N3CCC(C)CC3)cc21 | -12.0 | -0.4 | . | 7.0
Cc1cccc(C)c1N(CC(=O)N1CCN(C)CC1)S(C)(=O)=O | -3.6 | -0.9 | -79.2* | 4.1
CCN(CC)C(=O)Cn1ncc2c([nH]c3ccc(C)cc32)c1=O | 17.1 | 1.6 | . | 6.0
CN1CCN(CCCN2c3ccccc3Sc3ccc(S(=O)(=O)N(C)C)cc32)CC1 | -8.7 | 2.5 | -53.0* | -23.2
CCOC(=O)N1CCN(CC(=O)Nc2c(C(=O)OC)[nH]c3ccccc23)CC1 | -10.4 | 0.5 | 8.8 | 7.8
COc1ccc2cc(C(=O)Nc3ccc(Cl)cc3)sc(=O)c2c1OC | 3.1 | 0.0 | -69.3* | -28.6
CCn1cc(C(=O)NCCN(CC(C)C)CC(C)C)c(=O)c2cc(S(=O)(=O)N(C)C3CCCCC3)ccc21 | 25.1 | -1.2 | . | 0.3
Cc1ccc2c(c1)C(c1ccc(F)cc1)N(C(=O)COc1ccc(Cl)cc1Cl)CC(=O)N2 (stereo not given) | 24.1 | -0.7 | . | 5.7
COc1cc2c(NC3CCN(C)CC3)nc(N3CCCN(C)CC3)nc2cc1OCCCC(C)C | . | -0.6 | . | .
OC(COCc1ccccc1)CN1CCN(Cc2ccc3c(c2)OCO3)CC1 (stereo not given) | 12.1 | 2.2 | -19.6 | -12.8
Oc1c(Br)cc(Br)cc1C=NCc1ccc(F)cc1 | -9.3 | 2.0 | -66.5* | -32.1
CCc1ccc(CNCc2ccc(OCC(O)CN(C)Cc3ccccc3)cc2)nc1 (stereo not given) | . | . | -53.8* | -13.1
COc1ccc(C2=Nc3ccc(Br)cc3C(c3ccccc3)N2CC(=O)NN)cc1 (stereo not given) | -17.0 | 1.8 | -92.8* | -15.8
c1ccc(COc2ccc(OCCCN3CCCCC3)cc2)cc1 | -3.3 | -0.2 | -79.9* | 2.5
Cc1cccc(NC(=O)Nc2ccc(S(N)(=O)=O)cc2)c1 | 3.1 | 1.0 | 6.5 | 3.3
COCCCNCCCOc1ccc(Cl)cc1Br | ? | 2.0 | ? | -6.7
O=C(NC1CCCCCCC1)c1ccc(S(=O)(=O)N2CCCC2)cc1 | -5.1 | 0.3 | -52.8* | 3.4
Cc1cc(C)cc(NC(=O)c2sc3nc(-c4cc5ccccc5oc4=O)[nH]c(=O)c3c2C)c1 | -50.1* | 0.4 | . | -12.9
Cc1ccc(OCCCCN2CCCCC2)c(C)c1 | -1.7 | 0.3 | 5.6 | -6.4
CCCCCCCOc1ccc(CC(=O)NO)cc1 | . | -0.8 | . | .
Cc1ccnc2ccc(I)cc12 | . | -0.9 | . | .
CN(C)c1ccc(CN(Cc2ccco2)C(=O)COc2ccc(F)cc2)cc1 | 12.8 | 0.5 | . | -7.6
SMILES | TRPML1 blocker | TRPML1 ag | DRD3 antagonist | DRD3 agonist
CCOc1ccc(N(C)S(=O)(=O)c2ccc3c(c2)C(C)(C)C(=O)N3C)cc1 | 3.6 | 0.3 | . | 1.4
CCOc1ccc(CNC(=O)c2ccc3c(c2)N(CC)CCS3)cc1 | -4.9 | 0.5 | -66.8* | -13.1
O=C(NCCN1CCN(c2ccccc2)CC1)C1CCN(S(=O)(=O)c2cccs2)CC1 | -2.1 | -0.8 | -27.1 | 45.7*
c1ccc(SCCN2CCc3ccccc3C2)cc1 | ? | 0.0 | -91.0* | -1.0
Cc1ccc(C(=O)NCCN2C3=NC[C@@H](Cc4ccccc4)N3C[C@H]2Cc2ccc(O)cc2)cc1Br | 0.3 | -0.2 | -57.6* | -14.8
CC(C(=O)Nc1sc2c(c1C(=O)NCc1ccco1)CCCC2)N1C(=O)c2ccccc2C1=O (stereo not given) | -5.7 | 0.4 | -64.9* | -2.0
Cc1ccc(C(=O)CN2CCN(c3ccccn3)CC2)c(C)c1 | -2.0 | 1.4 | 11.3 | 47.6*
COc1ccccc1OCCn1c(CCNC(=O)C2CCCCC2)nc2ccccc21 | . | -0.4 | . | .
O=C1C=CC(=O)C(C2=C3C(=O)N(CCc4ccccc4)CC(=O)N3CCC2)=C1 | -7.6 | -0.1 | -72.2* | -1.3
COc1cc(/C=C2\COC/C(=C\c3ccc(O)c(OC)c3)C2=O)ccc1O | -15.1 | 1.2 | -90.2* | -27.0
Cc1nn(Cc2ccc(F)cc2)c2sc(C(=O)Nc3nccs3)cc12 | 3.9 | 2.1 | ? | 8.1
Cc1ccc(S(=O)(=O)N(CC(O)CN2CCCC2)c2ccccc2)cc1 (stereo not given) | -3.6 | -0.5 | ? | -24.6
Cc1ccc(Cl)cc1N1CCN(CC(=O)Nc2ccc(CN3CCCCC3)cc2)CC1 | 6.0 | 6.5 | -64.9* | -8.4
O=C(c1ccccc1)c1ccc(OCC(O)CN2CCCCC2)cc1 (stereo not given) | -29.2 | 0.1 | -66.6* | 2.3
CCCCCCCCCCCCCCCCCC(=O)[O][Al] | . | . | . | -7.9
N#Cc1ccc(OCCN2CCc3ccccc3C2)cc1 | 0.9 | -0.6 | -78.8* | 1.9
Cn1c(-c2ccccc2)c(C(=O)CCl)c2ccccc21 | -1.9 | -0.3 | -51.3* | -5.6
CCOc1ccc(NC(=O)CNC(=O)c2ccc(OC)cc2)cc1 | 47.0 | 0.0 | 5.2 | 0.3
O=C(CCN1CCN(c2ccccc2)CC1)c1ccc(Cl)cc1 | -2.5 | 0.5 | -70.1* | -3.3
O=C(Nc1ccc2nc3n(c(=O)c2c1)CCCCC3)c1cc([N+](=O)[O-])ccc1F | 65.2 | -0.5 | -19.3 | -9.0
COc1ccc(OCCN2CCC(C(=O)NC(c3ccc(C)cc3)c3ccccn3)CC2)cc1 (stereo not given) | . | -0.7 | -73.7* | -17.6
Cc1cccc(Nc2nc(-c3ccccn3)cs2)n1 | -5.9 | 0.3 | -79.0* | -41.0
CS/C(N)=N/N=C/c1ccc([N+](=O)[O-])cc1 | 6.0 | 2.5 | -50.7* | -0.5
CN=c1scc(-c2ccc(F)cc2)n1/N=C/c1ccc(O)c(O)c1 | 22.3 | 3.1 | 0.9 | 94.6*
COc1cc(Cl)ccc1OC1(C)CCN(Cc2ccc(SC)cc2)C1 (stereo not given) | -12.3 | -0.4 | -70.3* | -15.6
SMILES | TRPML1 blocker | TRPML1 ag | DRD3 antagonist | DRD3 agonist
N#C/C(=C\c1ccc(N2CCCCC2)o1)C(N)=O | 16.9 | 7.8 | -4.5 | 0.3
CC(=O)Oc1oc(-c2ccccc2)nc1/C=N/c1ccccn1 | 10.1 | 0.8 | -62.5* | -10.6
CCCN(CCC)C(=O)CSc1nc2n[nH]c(C)c2c(=N)n1-c1ccc(OCC)cc1 | 3.1 | 3.0 | -50.3* | 2.1
OCC1(Cc2ccccc2)CCN(Cc2cccc(F)c2F)CC1 | 7.8 | 0.3 | -129.5* | -20.5
C[C@@H](NC(=O)c1nc[nH]c1C(=O)NCC(=O)OCc1ccccc1)c1ccccc1 | 2.3 | 3.0 | 76.3 | 47.2*
CCc1ccc(S(=O)(=O)Nc2ccc3c(c2)n(C)c(=O)c(=O)n3C)cc1 | 1.5 | 1.0 | . | 5.8
